High-throughput results (PubChem)
HepG2 tox: HepG2 cytotoxicity, counter-screen for TGF-b inhibitors | HepG2 CAGA-GFP viability, ATP luminescence, 18 h | Potency, µM (doses to about 46.1 µM), hits mostly cytotoxic | 410,000 compounds, 0.76% hits
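CellTiter-Glo luminescence gave cytotoxicity after 18 hours at 37 degrees C. The cells were HepG2 CAGA-GFP in 1% FBS DMEM, stimulated with 500 pg/mL TGF-beta after compound addition. %Activity was normalised to no-cell wells (complete cell-killing) and DMSO (no toxicity), and curves were fitted and classified.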
TGFb inhibitor: blocks TGF-b signaling | Potency, µM (doses to about 46.1 µM), most hits filed as inhibitors | HepG2 CAGA-GFP TGF-b/SMAD3 reporter, GFP fluorescence, 18 h; TGF-beta stimulated, 500 pg/mL final | 410,000 compounds, 1.2% hits; note: nearly all actives have a fitted effect of over 65% in size
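TGF-beta reporter screen: HEPG2 CAGA-GFP, 1% FBS, 500 pg/mL TGF-beta final, 18 h; per-cell GFP summed per well; curves fitted and categorized by class.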
IDH1 R132H inh: blocks human mutant IDH1 R132H enzyme | IDH1-R132H enzyme, NADPH consumption, diaphorase/resazurin fluorescence | 390,000 compounds, 0.093% hits | AID 602179 | O75874 | Potency, µM (series often up to 76.6 µM), most hits filed as inhibitors; note: nearly all actives have a fitted effect of over 65% in size
Target sequence (O75874 whole entry R132H, stated change not applied): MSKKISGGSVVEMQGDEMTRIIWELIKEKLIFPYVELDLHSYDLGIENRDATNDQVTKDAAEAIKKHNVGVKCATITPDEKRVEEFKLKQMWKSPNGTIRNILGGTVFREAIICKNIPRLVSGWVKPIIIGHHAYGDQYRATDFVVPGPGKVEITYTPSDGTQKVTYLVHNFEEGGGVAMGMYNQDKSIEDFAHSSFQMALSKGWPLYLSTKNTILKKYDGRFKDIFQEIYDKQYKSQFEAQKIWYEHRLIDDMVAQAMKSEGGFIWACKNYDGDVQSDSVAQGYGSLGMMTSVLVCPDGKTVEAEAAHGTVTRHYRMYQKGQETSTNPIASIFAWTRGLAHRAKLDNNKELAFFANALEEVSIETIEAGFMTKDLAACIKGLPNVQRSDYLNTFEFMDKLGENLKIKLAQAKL
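IDH1-R132H (0.5 ug/mL dispensed) in pH 7.5 Tris buffer was preincubated 30 min with compound, then given a substrate mix of 0.016 mM NADPH and 2 mM alpha-KG for 80 min at room temperature; remaining NADPH was read by diaphorase/resazurin fluorescence.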
ATXN2 expr inh: ATXN2 expression inhibition; HEK-293 ATXN2-luciferase reporter, luminescence, 24 h; 360,000 compounds, 0.72% hits; Potency, µM (highest dose often 57 µM), hits mostly inhibitors; note: nearly all actives have a fitted effect of over 55% in size
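qHTS (up to 57 uM final) was run with 24 h compound exposure of reporter cells at 37 °C. Each well was multiplexed: SteadyGlo luminescence measured ATXN2-luciferase expression after a fluorogenic Gly-Phe-AFC viability readout (25 uM final).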
LDHA block: blocks human lactate dehydrogenase A; P00338; purified LDHA, NADH/diaphorase-resazurin fluorescence; active compounds read low; activity change, % (values are at about 110 or 230 µM); 480,000 compounds, 0.15% hits; AID 1347041; in the data active = activity change below about -30%; inconclusive = mostly about -25% to -30%
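Resorufin fluorescence (ex540/em590), read at 0 and 20 min after diaphorase/resazurin addition, reports the NADH left after a 5 min room-temperature reaction of 2 nM human LDH5 with 0.06 mM NADH and 0.2 mM pyruvate.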
ATXN viability: viability counter-screen for ATXN expression inhibitors. Potency, µM (highest dose often 56.7 µM), hits mostly cytotoxic. AID 651635. 400,000 compounds, 0.49% hits. S2 cells (HEK-293 line with an ATXN2-luciferase reporter) viability, CellTiter-Fluor protease fluorescence, 24 h; note: nearly all actives have a fitted effect of over 40% in size
Large screens that a line does not name were inactive; ! = a repeat was not active. Sampled rows, rich in hits. Any-hit rate of the full collection: about 2.2%. Unless noted, calls come from the whole dose curve; as a rule, active = well fitted curve in the direction sought with a large enough effect; inconclusive = small, poorly fitted or top-dose-only effect, or another doubt; inactive = no such curve, though single readings can be large; an effect the other way counts as inactive or inconclusive.

COc1ccc(OC)c(/C=C/C(=O)OCC(=O)c2c(N)n(C)c(=O)n(C)c2=O)c1	none
Cc1cc(N2CCC(C)CC2)c(F)cc1[N+](=O)[O-]	none
C=CC[C@@H](CC(=O)N(CCO)Cc1ccccc1)C(=O)N[C@H](COC(=O)[C@@H](CC=C)CC(=O)OC(C)(C)C)c1ccccc1	TGFb inhibitor inconclusive, ATXN2 expr inh inconclusive (no result: ATXN viability)
COc1ccccc1C1CCN(C(=O)c2ccc(C(C)(C)C)cc2)CC1	TGFb inhibitor 12.6µM
CCc1ccc(C(=O)c2cn(CC(=O)Nc3ccc(OC)cc3)c3cc4c(cc3c2=O)OCCO4)cc1	none
CCc1nc(NC(CC)CO)c(C#N)c2c1CCCC2 (configuration not stated)	LDHA block -34 (no result: HepG2 tox, TGFb inhibitor, IDH1 R132H inh, ATXN2 expr inh, ATXN viability)
COc1cccc(-c2noc(CSc3nc(C4CC4)n(-c4ccccc4)n3)n2)c1	none (no result: HepG2 tox, TGFb inhibitor, IDH1 R132H inh, ATXN2 expr inh, ATXN viability)
COP(=O)(CN(Cc1ccccc1)C(=S)Nc1c(C)cccc1C)OC	none
Cc1ccc(OCCOC(=O)c2cc(S(=O)(=O)N3CCCCC3)ccc2N2CCOCC2)cc1	TGFb inhibitor inconclusive, ATXN viability inconclusive
COCCn1c(=O)[nH]c2cc(C(=O)N3CCN(c4cccc(C(F)(F)F)c4)CC3)ccc2c1=O	none
CCOC(=O)Nc1ccc2c(c1)N(C(=O)CCN(CC)CC)c1ccccc1CC2	TGFb inhibitor inconclusive (no result: ATXN2 expr inh)
Cc1cc(C(=O)CSc2nnnn2C2CC2)c(C)n1Cc1ccco1	none (no result: HepG2 tox, TGFb inhibitor, IDH1 R132H inh, ATXN2 expr inh, ATXN viability)
Cc1ccc(-c2nc(N3CCN(c4ccccc4Cl)CC3)c3ccccc3n2)cc1	none
COc1cc(NS(=O)(=O)c2ccc(F)cc2)c(OC)cc1NC(C)=O	none
CCOC(=O)c1ccc(NC2=CC(=O)C(=O)c3ccccc32)cc1	TGFb inhibitor inconclusive, ATXN viability inconclusive
C=CC(=O)N=c1sc2ccccc2n1-c1ccccc1	HepG2 tox 4.47µM, TGFb inhibitor 10µM (no result: ATXN viability)
C=CCn1c(CNc2ccc(C)cc2)nnc1SCC(=O)N/N=C/c1ccc(O)cc1O	TGFb inhibitor inconclusive, ATXN2 expr inh 20µM
C[C@@H]1CN([C@H](C)CO)C(=O)CCCn2nncc2CO[C@H]1CN(C)C	LDHA block -32.8
CC(=O)CSc1ccc(-c2nc3ccccc3[nH]2)cn1	HepG2 tox 10µM
CC1=Nc2cc(C(=O)NCCN3CCOCC3)ccc2Sc2c(C)ccc(C)c21	TGFb inhibitor 15.8µM (no result: ATXN2 expr inh)
COc1ccc(CC(=O)Nc2ccc(C(=O)Nc3ccccc3C(=O)O)cc2)cc1OC	LDHA block -37 (no result: ATXN2 expr inh)
C#CCN(C[C@@H]1[C@@H](OC(=O)NCc2ccccc2F)[C@@H](OC(=O)NCc2ccccc2F)Cn2c(=O)ccc(=O)n21)S(=O)(=O)c1ccc(C)cc1	HepG2 tox 13µM, TGFb inhibitor 11µM, ATXN2 expr inh 4µM, ATXN viability 4µM
O=C(NCC(c1ccccc1)N1CCOCC1)c1cc(-c2cccs2)on1 (configuration not stated)	LDHA block -32 (no result: HepG2 tox, TGFb inhibitor, IDH1 R132H inh, ATXN2 expr inh, ATXN viability)
C=CCn1c(SC(F)F)nc2scc(-c3ccco3)c2c1=O	TGFb inhibitor 10µM
CCCCNC(=O)C(NC(=O)c1cnccn1)C(=O)c1ccccc1 (configuration not stated)	none (no result: HepG2 tox, TGFb inhibitor, IDH1 R132H inh, ATXN2 expr inh, ATXN viability)
CC(C)(C)c1cc(-c2csc(Nc3ccccc3)[n+]2Cc2ccc(C(=O)O)cc2)cc(C(C)(C)C)c1O	TGFb inhibitor inconclusive, IDH1 R132H inh 37µM, ATXN viability inconclusive
COc1ccc(Nc2nc(N)c([N+](=O)[O-])c(NC3CCCCC3)n2)cc1	HepG2 tox 22µM, TGFb inhibitor inconclusive, ATXN2 expr inh inconclusive (no result: ATXN viability)
Cn1c(N/N=C/c2c[nH]c3ccccc23)nc2ccccc21	TGFb inhibitor inconclusive, ATXN viability inconclusive
CCCCSc1nc(C(=O)O)cc(=O)[nH]1	none
CNC(=O)N(O)C1N(/N=C/c2ccc(N(C)C)cc2)C(=S)SC1(C)C (configuration not stated)	none
C=CCOc1ccc2c(c1)CCC1C2CCC2(C)C(O)C(O)CC12 (configuration not stated)	TGFb inhibitor inconclusive
O=C(CCCCn1c(=O)[nH]c2ccsc2c1=O)N1CCN(c2cccc(C(F)(F)F)c2)CC1	TGFb inhibitor 10µM, ATXN2 expr inh inconclusive, ATXN viability inconclusive
CCOc1ccc(-n2nc3ccc(NC(=O)Cc4ccccc4)cc3n2)cc1	TGFb inhibitor inconclusive, ATXN2 expr inh inconclusive, ATXN viability 14µM
COc1cccc(/C=N/NC(=O)CN2C(=O)NC3NC(=O)NC32)c1 (configuration not stated)	TGFb inhibitor inconclusive, ATXN viability inconclusive
Cc1cc(NC2=CC(=O)C(=O)c3ccccc32)no1	TGFb inhibitor inconclusive, ATXN viability inconclusive
COc1ccc(-c2nc3c(C(=O)NCCN(C)C)cccc3c3ccccc23)cc1	HepG2 tox 18µM, ATXN viability inconclusive
Cc1nnc(N/N=C/c2ccccc2F)n1N	none
C=CC(=O)Nc1ccc(Nc2nc(NC3CCC(N(C)C)CC3)nc3c2ncn3C(C)C)cc1 (configuration not stated)	TGFb inhibitor 0.63µM, ATXN2 expr inh inconclusive, ATXN viability 1.8µM
COc1ccc(/C=N/NC(=O)c2cccc([N+](=O)[O-])c2)c2ccccc12	ATXN2 expr inh 17.8µM, ATXN viability inconclusive
O=C(Nc1ncc(SCCN2CCCC2)s1)[C@]1(c2ccc(S(=O)(=O)C3CC3)cc2)C[C@@H]1C1CCCCC1	ATXN2 expr inh 27µM (no result: HepG2 tox, TGFb inhibitor, IDH1 R132H inh, LDHA block, ATXN viability)
CC1Cc2ccccc2N1CC(=O)NCc1ccc2c(c1)OCO2 (configuration not stated)	none
COc1ccccc1NC(=O)c1cc2c(CO)cnc(C)c2oc1=Nc1cccc(C(N)=O)c1	ATXN viability 14.1µM (no result: ATXN2 expr inh)
S=C(NCCc1ccccc1)NCc1cccc(Cl)c1	TGFb inhibitor 13µM
CCOc1ccc(-n2c(C)cc(/C=N/Nc3nc(C)cc(=O)[nH]3)c2C)cc1	none
Oc1ccccc1N=Cc1c(O)ccc2oc3c(c12)CCCC3	TGFb inhibitor 12.6µM, ATXN viability inconclusive (no result: ATXN2 expr inh)
CCN(CC)c1ccc(C(=O)NNC(=O)CCl)cc1	ATXN viability inconclusive
COc1ccc2[nH]c3c(c2c1)CCN1C(=O)C(CC(=O)NCC24CC5CC(CC(C5)C2)C4)C[C@H](C(=O)N(C(C)C)C(C)C)[C@@]31C (some centres not stated)	TGFb inhibitor 11µM
O=C(C(c1ccccc1)N1CCOCC1)N1CCOCC1 (configuration not stated)	none
COc1ccccc1/C=C/C1(C(=O)NC2CCCC2)CC(=O)N1c1ccc(F)cc1 (configuration not stated)	TGFb inhibitor inconclusive, ATXN2 expr inh 18µM (no result: ATXN viability)
CCOC(=O)C[C@@H]1OC2CCCCC2N1S(=O)(=O)c1ccc(C)cc1 (some centres not stated)	none (no result: HepG2 tox, TGFb inhibitor, IDH1 R132H inh, ATXN2 expr inh, ATXN viability)
O=C(Nc1ccc(Cc2ccc(NC(=O)Nc3cccnc3)cc2)cc1)Nc1cccnc1	ATXN viability inconclusive (no result: ATXN2 expr inh)
CCOc1ccc(NC(=O)c2ccccn2)cc1	TGFb inhibitor inconclusive, ATXN2 expr inh 10µM
O=C(Nc1ccc(Cl)c(-c2nc3ccccc3[nH]2)c1)c1ccc2c(c1)OCO2	none
Oc1cc2c(cc1C(c1ccc(Br)cc1)N1CCCC1)OCO2 (configuration not stated)	HepG2 tox 14.1µM, TGFb inhibitor inconclusive
COc1cccc(CN2CCN(Cc3ccc(C#CC(C)(C)O)s3)CC2CCO)c1 (configuration not stated)	ATXN2 expr inh inconclusive
CCc1ccc(CNCc2c(C(=O)O)n(Cc3cccc(F)c3)c3cc(OC)ccc23)cc1	TGFb inhibitor inconclusive, ATXN2 expr inh inconclusive, ATXN viability 31.6µM
COc1ccc(N/C(=C/[N+](=O)[O-])SC)cc1	none
